About 83,000 compounds went through this panel and 20% of them were active in at least one assay; those are over-represented in the sample as a whole.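 Assay: single dose, 48 h. Readout: percent growth (0 = no net growth; negative = cell death). Active: <10.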 Values without a mark were called inactive. Activity calls are given as the source filed them.
Legend:
Assay in all cases: NCI-60 one-dose screen, 48 h (100 = growth as untreated, 0 = no growth, -100 = all killed)
Details in all cases: 10 µM unless noted
RPMI-8226 leukemia = tested on: RPMI-8226 leukemia
OVCAR-8 ovarian = tested on: OVCAR-8 ovarian
OVCAR-5 ovarian = tested on: OVCAR-5 ovarian
OVCAR-4 ovarian = tested on: OVCAR-4 ovarian
SK-OV-3 ovarian = tested on: SK-OV-3 ovarian
IGROV1 ovarian = tested on: IGROV1 ovarian
OVCAR-3 ovarian = tested on: OVCAR-3 ovarian
HS 578T breast = tested on: HS 578T breast
NCI/ADR-RES ovarian = tested on: NCI/ADR-RES ovarian
T-47D breast = tested on: T-47D breast
BT-549 breast = tested on: BT-549 breast
MDA-MB-435 melanoma = tested on: MDA-MB-435 melanoma
SW-620 colon = tested on: SW-620 colon
MCF7 breast = tested on: MCF7 breast
HCT-116 colon = tested on: HCT-116 colon
HCC-2998 colon = tested on: HCC-2998 colon
KM12 colon = tested on: KM12 colon

Row | Structure (SMILES) | growth (RPMI-8226 leukemia) | growth (OVCAR-8 ovarian) | growth (OVCAR-5 ovarian) | growth (OVCAR-4 ovarian) | growth (SK-OV-3 ovarian) | growth (IGROV1 ovarian) | growth (OVCAR-3 ovarian) | growth (HS 578T breast) | growth (NCI/ADR-RES ovarian) | growth (T-47D breast) | growth (BT-549 breast) | growth (MDA-MB-435 melanoma) | growth (SW-620 colon) | growth (MCF7 breast) | growth (HCT-116 colon) | growth (HCC-2998 colon) | growth (KM12 colon)
1 | Cc1nc(C)c(C)nc1C | 104% | 91.8% | 115% | 114% | 96.5% | 108% | 109% | 85.6% | 109% | 92.5% | 110% | 108% | 103% | 101% | 98.4% | 95.6% | 105%
2 | C=C(C)[C@@H]1CC[C@]2(C(=O)NCCCO)CC[C@]3(C)[C@H](CC[C@@H]4[C@@]5(C)CCCNC(C)(C)[C@@H]5CC[C@]43C)[C@@H]12 | 29% | 87.4% | 88% | 69.3% | 85.5% | 75.9% | 79.2% | 61.9% | 82.7% | 43.8% | 78.5% | 69.9% | 74.9% | 41.5% | 53.7% | 74.3% | 84.5%
3 | CCCCc1n(Cc2ccc3ccccc3c2)c2ccccc2[n+]1Cc1ccc2ccccc2c1 | -37.9% (active) | -76.7% (active) | -94.1% (active) | -90.7% (active) | -65.5% (active) | -80.1% (active) | -87.8% (active) | -61.5% (active) | 63.2% | -62.1% (active) | -74% (active) | -93.6% (active) | -79.8% (active) | -85.6% (active) | -83.2% (active) | -80.6% (active) | -82.9% (active)
4 | COc1ccc2oc(=O)cc(-c3nc4ccc(N)cc4[nH]3)c2c1 | 83.4% | 89.9% | 92.6% | 95.8% | 77.5% | 76.7% | 86.2% | 81.5% | 88% | 51.8% | 77.1% | 106% | 103% | 77.2% | 88.6% | 97.9% | 87.7%
5 | C=C(C)[C@@H]1CC[C@]2(C(=O)O)CC[C@]3(C)[C@H](CC[C@@H]4[C@@]5(C)C[C@@H](CC#Cc6ccccc6C)C(=O)C(C)(C)[C@@H]5CC[C@]43C)[C@@H]12 | 14.6% | 24.3% | 61% | 31.4% | 34.2% | 62% | 18.3% | 45% | 48% | 20.7% | 43.4% | 55.5% | 25.7% | 15.3% | 12.5% | 31.7% | 20.3%
6 | [2H]c1nc(Nc2ncc3cc(C(=O)N(C)C)n(C4CCCC4)c3n2)c([2H])c([2H])c1N1C([2H])([2H])C([2H])([2H])NC([2H])([2H])C1([2H])[2H] | 31% | 73.8% | 40.3% | 93.1% | 57.1% | 65.8% | 97% | 67.1% | 106% | 53.2% | 89.4% | 68.9% | 35.5% | 46.9% | 40.9% | 77.5% | 42.5%
7 | CCN(CC)CC#CCOC(=O)[C@]1(C)CCC[C@]2(C)[C@H]3C[C@H]4C(C(C)C)=C[C@]3(CC[C@H]21)[C@@H]1C(=O)CCC(=O)[C@@H]14 | 17.5% | 39.6% | 62.4% | 36.4% | 77.8% | 64.2% | 58.5% | 69.3% | 45.7% | 35.5% | 63.7% | 74% | 55.1% | 25.1% | 35.8% | 75% | 51.9%
8 | NS(=O)(=O)c1ccc(-n2nc(-c3ccccc3)ccc2=O)cc1 | 109% | 101% | 113% | 117% | 99.6% | 72.3% | 112% | 106% | 103% | 93.8% | 123% | 113% | 108% | 96% | 102% | 108% | 99.6%
9 | COc1ccc(-c2cc(C(=O)N3N=C(c4ccc(N)cc4)CC3c3ccc(OC)cc3)c3cc(OC)ccc3n2)cc1 (centres undefined) | 16.9% | 22.1% | 103% | 71.9% | 78.3% | 50.8% | 22% | 45.9% | -8.76% (active) | 43.4% | 66.4% | 3.45% (active) | 30.1% | 14.2% | 7.78% (active) | 91.6% | 22.5%
10 | CN(C)CCCn1c2c(c3cc(-c4cccc(S(N)(=O)=O)c4)ccc3c1=O)C(=O)c1ccccc1-2 | 70.3% | 56% | 97.7% | 82.3% | 67.8% | 66.7% | 87.8% | 99.6% | 70.6% | 74.7% | 76.1% | 80.3% | 36.8% | 27.7% | -82.6% (active) | 77.2% | 65.5%
11 | Cc1cccc(C)c1NCc1nnc(-c2ccco2)o1 | 77.9% | 98.2% | 99.8% | 101% | 87% | 85.3% | 94.8% | 91.5% | 97.3% | 80.6% | 99% | 103% | 93.8% | 87.1% | 84.1% | 103% | 91.6%
12 | CCOC(=O)NC(Cc1ccccc1)c1ccccc1 (centres undefined) | 98.2% | 104% | 106% | 106% | 108% | 103% | 119% | 102% | 98.2% | 99.6% | 96.5% | 114% | 95.2% | 101% | 96% | 104% | 110%
13 | COc1cc(/C=C/C(=O)c2ccc(NC(=O)CSc3nnc(-c4cc(OC)c(OC)c(OC)c4)n3-c3ccccc3)cc2)cc(OC)c1OC | -13.1% (active) | 10% | 61.4% | 54.8% | 38% | 7.57% (active) | -17.8% (active) | 83.1% | 44.3% | 50.3% | -19.6% (active) | -36.1% (active) | -76.4% (active) | 11.2% | -80.6% (active) | -91.8% (active) | -6.65% (active)
14 | O=C(/C(=C\c1c(-c2ccccc2)[nH]c2ccccc12)S(=O)(=O)c1ccccc1)c1ccccc1 | -34.2% (active) | 66.2% | 83.1% | 42.8% | 23.1% | 78.7% | 56.3% | 72.1% | 43.4% | 22.2% | 47.7% | 17.2% | 53% | 40.7% | 33% | 73.1% | 27%
15 | COc1ccc(C(=O)c2cc(OC)c(OC)c(OC)c2)cc1OC(=O)C(Cl)(Cl)Cl | 17.9% | 2.55% (active) | 63.8% | 59.7% | 8.13% (active) | 15.9% | -13.5% (active) | 38.9% | 9.28% (active) | 63% | -0.136% (active) | -13.5% (active) | 22.9% | 9.81% (active) | 4.91% (active) | 15.4% | 9.4% (active)
16 | CCOC(=O)c1c(C)nc2c(c1N)/C(=C/c1ccc[nH]1)C(=O)N2Cc1ccc(C(F)(F)F)cc1 | 104% | 28.5% | 74.5% | 12.6% | 21.9% | 54.7% | 47.7% | 38% | 49.7% | 24.8% | 58.4% | 90.9% | 66% | 45.1% | 28.4% | 91.2% | 81.6%
17 | O=C1NC(SCc2ccc(F)cc2)=N/C1=C/c1cccc(OCc2ccc(Cl)cc2)c1 | 53.5% | 52.8% | 66.1% | -48.4% (active) | 55.4% | 26.6% | 18.1% | 29.6% | 65.8% | 53.5% | 87.2% | 88.5% | 54.1% | 64.1% | -10.9% (active) | 92.1% | 88.9%
